Data on 64 molecules can be found in PubChem BioAssay AID2315 (National Center for Advancing Translational Sciences (NCATS), 2010).

The inhibition is the change of the read-out against control, counted positive when it falls.

The whole screen tested about 290,000 compounds, of which about 27,000 (9.3%) were called active. Many of the other results were omitted from the sample, so actives are more common in it than they were. Values without a mark were called inactive. No stated cut-off is given here; in the data, active means inhibition mostly above about 28% (no sharp cut-off); inactive means mostly below about 43%.

The test in a line: A qHTS for Small Molecule Inhibitors of Shiga Toxin. Further: 0% is about no effect. The settings on record: Vero cells, Shiga toxin protein synthesis inhibition reporter; at 38.7 µM, stronger effect = higher value. On the technique in general: In qHTS, concentration-response curves come from the screen itself.
On to `Cc1ccc(/C=N/NC(=O)CSc2ccccn2)o1`, for which the inhibition was 17.6%.

On to `O=C(CN1C(=O)/C(=C/c2ccccc2F)Sc2ccccc21)NCc1cccnc1`, for which the inhibition was 13.6%.

With `Cc1[nH]n(C(N)=S)c(=O)c1N=Nc1ccc(Cl)cc1Cl`, the inhibition is 44.3% (active).

For `Cc1ccc(S(=O)(=O)N(C)C)cc1NC(=O)C1Cc2ccccc2CN1C(=O)c1ccco1` (centres undefined), the inhibition is -7.79%.

For `Cc1cc(-c2nnc(SCC(=O)Nc3ccc(F)cc3)n2N)n[nH]1`, the inhibition is 12.4%.

`O=C(COC(=O)c1cccs1)NCc1cccs1`: the inhibition is 40% (active).

Take `Cc1ccc(NC(=O)c2ccn(C(=O)Nc3ccccc3)n2)c(C)c1`: the inhibition was 92.2% (active).

Turning to `Cc1ccc2nc(-c3ccc(Br)cc3)cn2c1`, the inhibition is 23.9% (active).

As to `CN1CCN(C(=O)C(=O)c2cn(CC(=O)N3CCCC3)c3ccccc23)CC1`, the inhibition is -13%.

In the case of `COc1ccc(/C=N\NC(=O)c2sc(N)nc2C)cc1OC`, the inhibition was 15.2%.

As to `COc1ccc(C)cc1NC(=O)c1ccc(-c2ccc(C(C)=O)cc2)o1`, the inhibition is -2.76%.

Take `CN1CCCC(OC(=O)COc2ccc(Br)cc2)C1` (centres undefined): the inhibition was -12%.

With `O=C(CSc1nnc(Nc2ccccc2)s1)Nc1cccnc1Cl`, the inhibition is -14.8%.

For the molecule `COc1ccc(-c2cn3ccsc3n2)cc1`, the inhibition was 43.6% (active).

Consider `Cc1ccc(C)c(N2C(=O)CS/C2=N\NC(=O)c2ccccc2Cl)c1`, for which the inhibition was -31.2%.

As for `Cn1c(NN)nc2sc3c(c2c1=O)CCC3`, the inhibition was 12.5%.

For `Cc1csc(=Nc2ccccc2)n1CCO`, the inhibition is -5.67%.

Take `COc1ccc(NC(=O)CCNC(=O)Cn2cnc3sc4c(c3c2=O)CCCC4)cc1OC`: the inhibition was 7.2%.

As for `CN1CCC(CN)(N2CCN(c3ccccc3)CC2)CC1`, the inhibition was -6.52%.

Consider `O=C(NNC(=O)c1csc(-c2cccnc2)n1)Nc1ccc(Cl)cc1`, for which the inhibition is 4.07%.

With `O=C(Nc1ccccc1Cl)Nn1cnnc1`, the inhibition is 14.1%.

As for `Cc1nc(N)sc1N=Nc1c(C)n(C)n(-c2ccccc2)c1=O`, the inhibition was 2.84%.

Regarding `Cc1ccnc(NS(=O)(=O)c2ccc(NC(=O)c3oc4ccc(F)cc4c3C)cc2)n1`, the inhibition was -7.64%.

`CCOc1ccc(CN2CCN(CCCc3ccccc3)C(CCO)C2)cc1` (centres undefined): the inhibition is 1.09%.

For `CN(C(=O)CCN1C(=O)/C(=C/c2ccccc2F)SC1=S)C1CCS(=O)(=O)C1` (centres undefined), the inhibition is -3.82%.

For `Cc1ccc(NC(=O)O/N=C/c2cccc([N+](=O)[O-])c2)cc1`, the inhibition was 70.8% (active).

For `COC(=O)C1CCN(C(=O)c2ccc3oc(Cc4ccc(Cl)cc4)nc3c2)CC1`, the inhibition is -23.6%.

Consider `Cc1noc(C)c1CCC(=O)N1CCCC(CO)(Cc2ccccc2)C1` (centres undefined), for which the inhibition is 98.7% (active).

For `Cn1c(=O)[nH]c(=O)c2c1nc(Br)n2CCCCSc1nc2ccccc2o1`, the inhibition is 39.4%.

As to `COc1ccccc1OCCNC(=O)CCNC(=O)c1ccccc1Cl`, the inhibition is 5.05%.

In the case of `CN(C)c1ccc(CNC(=O)CN2C(=O)COc3ccc(S(=O)(=O)N4CCCC4)cc32)cc1`, the inhibition is -2.88%.

On to `CCCOc1ccc(C(=O)NCCc2ccccc2)cc1`, for which the inhibition is 39.8%.

On to `C=CCn1c(=O)c(C(=O)NCc2ccc3c(c2)OCO3)c(O)c2ccccc21`, for which the inhibition was -10.5%.

For `Cn1c(NC(=O)c2ccccc2)nc2ccccc21`, the inhibition was 43.5% (active).

With `CCN(CC)CCCNC(=O)c1cc(-c2cccc(Cl)c2)on1`, the inhibition was -7.26%.

On to `Cc1ccc(N/C=C/C(=O)c2ccccc2)cc1C`, for which the inhibition is 17.5%.

On to `O=C(O)CN1CCN(C(c2ccccc2)c2ccccc2)CC1`, for which the inhibition is -10.2%.

As for `COC(=O)c1ccc(/C=N\n2c(C)nnc2C)cc1`, the inhibition is 8.68%.

On to `CCC(=O)N1CCCc2ccccc21`, for which the inhibition was 14.2%.

For the molecule `Cc1ccc(Nc2nc(-c3sc(NC(=O)c4ccccc4)nc3C)cs2)cc1`, the inhibition was 16.8%.

In the case of `Cc1cccc(/C(N)=N/OC(=O)c2ccccc2Cl)c1`, the inhibition was 74.6% (active).

With `Cc1cc(=O)oc2c1ccc1ccccc12`, the inhibition is 17.1%.

As to `COc1ccccc1CN1CCNC(=O)C1CC(=O)N(C)CC1CCOCC1` (centres undefined), the inhibition is -2.77%.

Turning to `O=C(/C=C\NCC(=O)c1ccccc1)c1ccccc1`, the inhibition is 17.6%.

Consider `CCC1=Nc2cc(C(=O)NCCCN3CCOCC3)ccc2Sc2ccc(Br)cc21`, for which the inhibition is -9.37%.

Take `COc1cccc(/C=N\NC(=O)C2=NNC(=O)C2C)c1O` (centres undefined): the inhibition is 66.4% (active).

Consider `Cc1ccc(C)c(N2CCN(C(=O)CCCn3c(=O)c4cccn4c4cccnc43)CC2)c1`, for which the inhibition was -8.84%.

As for `CCCCn1c(=O)c(C(C)=O)c(O)c2ccccc21`, the inhibition was -12.1%.

As to `Cc1nnc(C)n1/N=C/c1ccc(C(C)C)cc1`, the inhibition is -9.61%.

As for `Cc1cc(=O)oc2cc(OC(C)C(=O)NCCc3ccc(S(N)(=O)=O)cc3)ccc12` (centres undefined), the inhibition is -15.1%.

Regarding `CC(C)(C)n1nnnc1C(c1ccccc1F)N1CCN(C(=O)c2ccco2)CC1` (centres undefined), the inhibition is 2.73%.

Take `COc1cccc(NC(=O)N2CCCC2C(=O)NC2CCCCC2)c1` (centres undefined): the inhibition is -3.54%.

Regarding `CC(C)c1ccc(C(=O)OC2CCOC2=O)cc1` (centres undefined), the inhibition was -21.8%.

For the molecule `CC1=C(C(=O)Nc2ccccc2)S(=O)(=O)CCO1`, the inhibition was 31.9%.

`O=C1CN(C(=O)c2cc(F)cc(F)c2)c2ccccc2N1`: the inhibition is -2.51%.

For the molecule `CC(C)c1c(C(=O)N/N=C/c2ccc(-c3ccccc3)cc2)nnn1-c1nonc1N`, the inhibition is -5.37%.

For `Cc1cccc(N2CCN(C(=O)CCS(=O)(=O)c3ccc4c(c3)NC(=O)C(C)S4)CC2)c1C` (centres undefined), the inhibition is -11.3%.

Consider `COC(=O)c1ccccc1NC(=S)NC(=O)c1ccccc1F`, for which the inhibition was -1.7%.

Consider `O=c1oc2ccccc2cc1-c1cn(-c2ccccc2)c(=S)[nH]1`, for which the inhibition is 24.5%.

As for `O=C(/C=C/Nc1ccc(S(=O)(=O)Nc2cnc3ccccc3n2)cc1)c1cccnc1`, the inhibition is 44.7% (active).

On to `CC(=O)Oc1ccccc1C1=NN(C(C)=O)C(c2ccccc2)C1` (centres undefined), for which the inhibition was 18.4%.

Turning to `Cc1ccc(-c2ccc(/C=C(\C#N)C(N)=S)o2)c([N+](=O)[O-])c1`, the inhibition was 19.2% (active).

On to `CC(C)C(=O)NCc1cc(-c2ccc(Cl)cc2)no1`, for which the inhibition is 10.8%.

Consider `O=C(O)CCn1c(Cc2ccccc2)nc2ccccc21`, for which the inhibition was 22.4%.
